Bioassay records: PubChem BioAssay, National Center for Advancing Translational Sciences (NCATS)
Lassa entry inh = inhibitors of Lassa virus binding or cell entry; Lassa virus pseudotype entry inhibition, cell reporter; Potency, µM (doses to about 37.9 µM), inactives show top-dose activity change, negative = inhibition, hits mostly inhibitors; actives 1.2% (n = 300,000); AID 540256; calls by dose curve; tested in HEK293 cells; further: potency means the concentration at half of the fitted maximal effect; on the % scale 0 is the no-effect control and ±100 the full control effect; nearly all actives have a fitted effect of over 50% in size
MARV entry inh = inhibitors of Marburg virus binding or cell entry | Marburg virus pseudotyped entry inhibition, cell reporter | Potency, µM (series often up to 37.8 µM), inactives show top-dose activity change, negative = inhibition, most hits filed as inhibitors | actives 1.8% (n = 300,000) | AID 540276; calls by dose curve; tested in HEK293 cells; further: potency means the concentration at half of the fitted maximal effect; on the % scale 0 is the no-effect control and ±100 the full control effect
CHX counter = affects cycloheximide protein synthesis inhibition readout, counter-screen; cell reporter, cycloheximide protein synthesis inhibition counterscreen; max response, %; actives 12% (n = 300,000); in the data active means max response mostly above about 13%, no sharp cut-off; inactive means mostly below about 14%; further: read at 38.3 µM for the half of the compounds with a filed dose; 0% is about no effect
Shiga inhibitor = inhibitors of Shiga toxin in Vero cells; Vero cells, Shiga toxin protein synthesis inhibition reporter; inhibition, % at 38.7 µM; actives 9.2% (n = 290,000); in the data active means inhibition mostly above about 28%, no sharp cut-off; inactive means mostly below about 43%; further: 0% is about no effect
An asterisk follows results filed as active; ? = inconclusive; nt = no result given; ! = not confirmed by another sample; [ ] = remark or other dose. This is a sample that favours compounds with a hit; in the whole collection about 12% have one here.

SMILES	Lassa entry inh	MARV entry inh	CHX counter	Shiga inhibitor
Cc1ccc(-c2nnc(Nc3ccc(Br)cc3)c3ccccc23)cc1S(=O)(=O)N1CCN(C)CC1	11µM*	nt	nt	nt
Cc1ccccc1CSc1ccc(-c2ccc3c(c2)OCO3)nn1	-22%	17%	49*	82*
O=C(OCc1cnc(Cl)s1)c1ccccc1Cl	9%	5%	16*	22
N=c1n(CCN2CCOCC2)c2ccccc2n1CC(=O)c1ccc(Cl)c(Cl)c1	?	?	24*	11
CN1C(=O)C(=O)/C(=C(/O)c2ccccc2)C1c1ccccc1 (centres undefined)	nt	nt	-3	2
CN(Cc1cn(-c2ccccc2)nc1-c1ccc(Cl)cc1)C(=O)CCC(=O)O	11%	?	-4	21
O=S(=O)(c1cccc2c(Cl)cccc12)N1CCCNCC1	-9%	8.9µM*!	nt	nt
O=C(Nc1ccc2c(c1)OCO2)C1COc2ccccc2O1 (centres undefined)	-2%	-9%	36*	107*
CC1=CCC2C(=O)N(c3ccc(OC(=O)c4ccco4)cc3)C(=O)C2C1 (centres undefined)	nt	nt	2	-2
CN(C)/C=N/c1ncn(-c2ncc(C(F)(F)F)cc2Cl)n1	5%[46.1 µM]	?	20	50*
COC(=O)C(c1ccccc1)N(Cc1cccc(CN(C(C(=O)OC)c2ccccc2)S(C)(=O)=O)c1)S(C)(=O)=O (centres undefined)	nt	nt	-3	-5
CCOc1ccc(NC(=O)CN(C)C(=O)c2ccc(=O)[nH]c2)cc1OCC	13%	16%	15	6
O=C(OC1CCCCC1)c1ccc(NC(=O)c2ccco2)cc1	?	12%	36*	61*
Cc1cc(Cl)cc2sc(NC(=O)C3CC3)nc12	nt	nt	11*	15
O=C(Nc1ccccc1Cl)c1ccc2nccnc2c1	?	?	25*	67*
O=C(Nc1cccc(Cl)c1)c1ccc(NCC2CCCO2)c([N+](=O)[O-])c1 (centres undefined)	nt	nt	-3	-11
N#C/C(=C\c1cn(CCOc2ccccc2)c2ccccc12)C(=O)NCC1CCCO1 (centres undefined)	-12%	?	29*	-25
CC/C(=N\NS(C)(=O)=O)c1ccccc1	3%	-2%	-6	-5
CCOC(=O)C1(CCc2ccccc2)CCN(C2Cc3ccccc3C2)CC1	-12%	-20%[46.1 µM]	27*	76*
CCOC(=O)c1cc2c(ccn2-c2ccc(F)cc2)n1CC(=O)N1CCN(C(=O)c2ccco2)CC1	9.2µM*	3%	0	7
O=C(Nc1nc2ccccc2[nH]1)C1CCCC1	nt	-14%[46.1 µM]	60*	81*
Nc1ccccc1SCc1csc(-c2ccc(Cl)cc2)n1	nt	nt	44*	113*
Cc1ccc(N(CC(=O)N2CCCC2)S(C)(=O)=O)c(C)c1	2%[46.1 µM]	14%[46.1 µM]	-4	2
Cc1ccc(SCC(=O)N(C)CC(=O)Nc2cccc(F)c2)c(C)c1	?	-24%	nt	nt
Cc1cc(S(=O)(=O)n2ccnc2C(C)C)cc([N+](=O)[O-])c1C	?	-3%[46.1 µM]	nt	nt
SMILES	Lassa entry inh	MARV entry inh	CHX counter	Shiga inhibitor
COc1ccc(OCCn2c(=O)sc3ccccc32)cc1	13%	?	25*	81*
CC(=O)Nc1ccc(NC(=O)CSc2ccc(C)cc2)cc1	3%	12%	7	20
O=C(O)c1ccc(NC(=O)c2cc(S(=O)(=O)N3CCCCC3)c(Cl)cc2Cl)cc1	13%[46.1 µM]	nt	nt	nt
CCN1C[C@@]2(COC)C3[C@@H](OC)C4[C@@H]1C3([C@@H]1C[C@@]3(O)[C@H](OC(=O)c5ccccc5)[C@@H]1[C@]4(OC(C)=O)[C@@H](O)[C@@H]3OC)[C@H](OC)C[C@H]2O	nt	1%	nt	nt
O=C(Nc1cccc(NC(=O)c2ccccc2F)c1)c1ccccc1	22%[46.1 µM]	nt	9	17
Cc1cnc(C(=O)Nc2ccccc2F)cn1	11%	-4%	43*	84*
O=C(O)c1cccc(Nc2ccc([N+](=O)[O-])cn2)c1	nt	nt	-1	9
CCCCNS(=O)(=O)c1ccc(NC(=O)Cc2ccccc2[N+](=O)[O-])cc1	1%	4%[46.1 µM]	1	-1
Cc1ccc(C2=CC(c3cccs3)n3nnnc3N2)cc1 (centres undefined)	-24%	7%	47*	81
Oc1ccccc1OCC(O)c1ccccc1 (centres undefined)	-7%	-4%[46.1 µM]	7	3
COc1ccc(C(CC(=O)c2ccccc2)S(=O)(=O)c2ccc(C)cc2)cc1 (centres undefined)	-3%	1%	34*	33*
Cc1cc(C)cc(OCCCOc2cccc3cccnc23)c1	7%	?	5	-16
Cc1ccc(S(=O)(=O)N2CCCCC2)cc1C(=O)c1nccn1C	18%	2%	-1	-19
O=C(Nc1cc([N+](=O)[O-])ccc1F)c1ccc2c(c1)OCCO2	-2%	10%[46.1 µM]	28*	56*
O=C(NC1CCCCNC1=O)c1ccco1 (centres undefined)	nt	nt	1	-1
